Measurements from PubChem BioAssay AID1159580 (chemical genetic matrix, 2015).
Several values for one entry are separate records, joined by “and”; a condition that tells them apart may be missing. Equal entries are not always repeated. Hit rate of the full screen: of about 5,500 compounds, about 2,000 (36%) were called active. Inconclusive results (about 18%) are left out. No stated cut-off is given here; in the data, active means normalized growth mostly below about 0.91 (no sharp cut-off); inconclusive means no clear call, values can overlap the other calls; inactive means mostly above about 0.92. The list shows a part of the results.

Test: chemical genetic growth profiling, strain panel (AID 1159580);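 further: tested at 20 µM; growth read once vehicle control cultures reached saturation at 30 °C; 1 = growth at the plate median or of vehicle wells; lower values mean less growth of the strain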
Settings: S. cerevisiae deletion strains, growth OD

Measured: normalized growth

Oc1ccc2c3c1OC1[C@@H](O)CC[C@@]4(O)[C@@H](C2)N(CC2CCC2)CC[C@]314 (stereo partly specified)
inactive: locus YAL013W, strain DEP1, active compounds read low 1.01 | locus YAL021C, strain ccr4, active compounds read low 0.987 | locus YAL026C, strain drs2, active compounds read low 1.02 | locus YAL030W, strain snc1, active compounds read low 0.981 | locus YBL061C, strain skt5, active compounds read low 0.997 | locus YBR009C, strain hhf1, active compounds read low 1.01 | locus YBR021W, strain FUR4, active compounds read low 1.02 | locus YBR023C, strain chs3, active compounds read low 0.993 | locus YBR171W, strain sec66, active compounds read low 0.974 | locus YBR229C, strain ROT2, active compounds read low 1.02 | locus YBR231C, strain swc5, active compounds read low 0.997 | locus YBR279W, strain paf1, active compounds read low 0.999 | locus YCL011C, strain gbp2, active compounds read low 1.01 | locus YCL016C, strain dcc1, active compounds read low 1.02 | locus YCL029C, strain bik1, active compounds read low 1.03 | locus YCL061C, strain MRC1, active compounds read low 1 | locus YCL069W, strain vba3, active compounds read low 0.993 | locus YCR088W, strain abp1, active compounds read low 1.01 | locus YDL005C, strain med2, active compounds read low 0.989 | locus YDL035C, strain GPR1, active compounds read low 1.02 | locus YDL040C, strain nat1, active compounds read low 1 | locus YDL074C, strain BRE1, active compounds read low 1.04 | locus YDL101C, strain DUN1, active compounds read low 1.02 | locus YDL134C, strain PPH21, active compounds read low 1.02 | locus YDL185W, strain tfp1, active compounds read low 1.02 | locus YDL192W, strain arf1, active compounds read low 1.02 | locus YDR001C, strain nth1, active compounds read low 1.02 | locus YDR069C, strain doa4, active compounds read low 1 | locus YDR101C, strain arx1, active compounds read low 1.01 | locus YDR137W, strain rgp1, active compounds read low 1.01 | locus YDR150W, strain NUM1, active compounds read low 1.02 | locus YDR159W, strain sac3, active compounds read low 0.987 | locus YDR162C, strain NBP2, active compounds read low 1.02 | locus YDR195W, strain ref2 0.974 | locus YDR297W, strain sur2, active compounds read low 1.01 | locus YDR318W, strain mcm21, active compounds read low 1.02 | locus YDR334W, strain swr1, active compounds read low 0.994 | locus YDR335W, strain msn5, active compounds read low 1 | locus YDR388W, active compounds read low 1.01 | locus YDR392W, strain spt3, active compounds read low 1.01 | locus YDR502C, strain sam2, active compounds read low 1.02 | locus YEL003W, strain gim4, active compounds read low 1 | locus YEL037C, strain rad23, active compounds read low 0.988 | locus YEL061C, strain CIN8 (second series), active compounds read low 0.99 | locus YEL061C, strain CIN8, active compounds read low 1.01 | locus YER015W, strain faa2, active compounds read low 0.996 | locus YER016W, strain bim1, active compounds read low 1.01 | locus YER110C, active compounds read low 1.02 | locus YER111C, strain swi4, active compounds read low 0.997 | locus YER155C, strain BEM2 (second series), active compounds read low 0.963 | locus YER155C, strain BEM2, active compounds read low 1.01 | locus YER167W, strain BCK2, active compounds read low 1.02 | locus YFR010W, strain ubp6, active compounds read low 0.978 | locus YGL078C, strain dbp3, active compounds read low 1.01 | locus YGL086W, strain mad1, active compounds read low 1.01 | locus YGL167C, strain pmr1, active compounds read low 0.99 | locus YGL173C, strain kem1, active compounds read low 0.98 | locus YGL227W, strain vid30, active compounds read low 0.986 | locus YGL240W, strain doc1, active compounds read low 1.01 | locus YGL248W, strain PDE1, active compounds read low 1.02 | locus YGL253W, strain hxk2, active compounds read low 1.01 | locus YGR078C, strain PAC10, active compounds read low 1.03 | locus YGR135W, strain pre9, active compounds read low 1.01 | locus YGR229C, strain SMI1, active compounds read low 1.03 | locus YGR252W, strain gcn5, active compounds read low 0.984 | locus YHR013C, strain ard1, active compounds read low 0.973 | locus YHR027C, strain rpn1, active compounds read low 0.996 | locus YHR030C, strain SLT2, active compounds read low 1.02 and 0.983 | locus YHR079C, strain IRE1 (second series), active compounds read low 1.02 | locus YHR079C, strain IRE1, active compounds read low 0.966 | locus YHR094C, strain hxt1, active compounds read low 1.01 | locus YHR129C, strain ARP1, active compounds read low 1 | locus YHR142W, strain chs7, active compounds read low 1.01 | locus YHR200W, strain rpn10, active compounds read low 1.01 | locus YIL066C, strain RNR3, active compounds read low 1.02 | locus YIL073C, strain SPO22, active compounds read low 1.07 | locus YIL125W, strain kgd1, active compounds read low 1.01 | locus YIR030C, strain dcg1, active compounds read low 1.01 | locus YJL092W, strain hpr5, active compounds read low 0.99 | locus YJL095W, strain BCK1 (second series), active compounds read low 0.985 | locus YJL095W, strain BCK1, active compounds read low 1.03 and 0.981 | locus YJL115W, strain asf1, active compounds read low 0.974 | locus YJL129C, strain trk1, active compounds read low 0.974 | locus YJL134W, strain LCB3, active compounds read low 1.01 | locus YJL154C, strain vps35, active compounds read low 0.999 | locus YJL164C, strain tpk1, active compounds read low 1.01 | locus YJL166W, strain qcr8, active compounds read low 0.986 | locus YJL168C, strain set2, active compounds read low 1.01 | locus YJL187C, strain SWE1 (second series), active compounds read low 1.03 | locus YJR043C, strain POL32, active compounds read low 1.04 | locus YJR066W, strain TOR1, active compounds read low 0.905
